Reference: PubChem BioAssay (EPA / NIEHS)
Records with an inconclusive call do not appear. Calls of active or inactive are those of the source. How the source made its calls, unless noted: active means hit-call score of the fitted dose curve at least 0.9, where 1 is the maximum; inconclusive means response in the unintended direction; inactive means score below 0.9.

Read-out: matrix metalloproteinase-1 (MMP1), MMP1 (gene 4312)
Test: LTEA_HepaRG_MMP1: Life Technologies and Expression Analysis (LTEA) Assay for matrix metalloproteinase-1 (MMP1) using HepaRG (AID 2283658; active means hit-call score of the fitted dose curve at least 0.9, where 1 is the maximum; inactive means score below 0.9)
Conditions: mRNA level, 48 h; actives raise or lower the signal
In short: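 Bidirectional concentration-response fitting relative to 0.5% DMSO gives the endpoint, derived from MMP1 mRNA levels (qRT-PCR) in human HepaRG cells treated 48 h with chemicals up to 100 uM.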

SMILES | outcome
CCCCCCCCCCC | inactive
COc1cc(C=O)ccc1O | inactive
CC(=O)OC/C=C(\C)CCC=C(C)C | inactive
Cc1ccc(Cl)cc1 | inactive
C1CCC(SSC2CCCCC2)CC1 | inactive
Oc1ccc2ccccc2c1N=Nc1ccccc1 | inactive
CN1CCCC1=O | inactive
Cc1ccc(C)c(C)c1 | inactive
CCCCN(CCCC)CCCC | inactive

System: Thyroperoxidase (TPO), gene 54314
Test: CCTE_Simmons_AUR_rTPO: CCTE's Amplex UltraRed Assay for Thyroperoxidase (TPO) Inhibition, Simmons Lab (AID 2283662);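 on AC50: potency for loss of signal meaning inhibition of peroxidase activity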
Conditions: not given
In short: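 Cell-free peroxidase activity assay using rat thyroid gland microsomes with excess H2O2 (300 uM) and 25 uM Amplex UltraRed. Compounds tested from 5 nM to 87.5 uM; fluorescence measured after 30 min at 37C, analysed relative to DMSO baseline.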

SMILES | AC50 | outcome
Cc1cc(NC(=O)C(=O)O)cc(C)c1Oc1ccc(O)c2c1CCC2 | 5.07 µM (active) | –
Nc1ccc(S(=O)(=O)c2ccc(N)cc2)cc1 | 6.89 µM (active) | –
Cc1cccc(C)c1O | 23.4 µM (active) | –
Nc1nc(N)c2nc(CNc3ccc(C(=O)N[C@@H](CCC(=O)O)C(=O)O)cc3)cnc2n1 | 11.7 µM (active) | –
Cc1c(C(=O)O)c(O)cc2c1C(=O)c1c(O)c([C@@H]3O[C@H](CO)[C@@H](O)[C@H](O)[C@H]3O)c(O)c(O)c1C2=O | 2.65 µM (active) | –
Cc1ccc(C)c(O)c1C | 10.5 µM (active) | –
CC(=O)OC/C=C(\C)CCC=C(C)C | – | inactive
Cc1cc(=O)[nH]c(=S)[nH]1 | 0.593 µM (active) | –
Cc1oc(-c2ccccc2)nc1CCOc1cccc2c1ccn2CCC(=O)O | 28.8 µM (active) | –
COc1cc(S(=O)(=O)O)c(C)cc1N=Nc1c(O)ccc2cc(S(=O)(=O)O)ccc12 | 23.3 µM (active) | –
O=c1c(O)c(-c2ccc(O)c(O)c2)oc2cc(O)cc(O)c12 | 0.182 µM (active) | –
Oc1ccc2ccccc2c1N=Nc1ccccc1 | – | inactive
CN[C@H]1CC[C@@H](c2ccc(Cl)c(Cl)c2)c2ccc(S(N)(=O)=O)cc21 | – | inactive
C[C@]12C=CC(=O)C=C1CC[C@@H]1[C@@H]2C(=O)C[C@@]2(C)[C@H]1CC[C@]2(O)C(=O)CO | – | inactive
Cc1ccc(N(C)C)cc1 | 11.3 µM (active) | –
Nc1ccccc1N | 4.15 µM (active) | –

System: not listed separately
Test: CCTE_Simmons_CellTiterGLO_HEK293T: Viability Assessment in CCTE's Assays for Thyroperoxidase (TPO) Inhibition, Simmons Lab (AID 2283665);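 on AC50: cells exposed to compound for 24 h before readout; actives reduce ATP signal below DMSO vehicle meaning cytotoxicity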
Conditions: not given
In short: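 Luminescent ATP readout (CellTiter-Glo, 20 min at room temperature) after 24 hr exposure of HEK293T cells to 5 nM–87.5 uM final compound; signal loss relative to DMSO vehicle indicated cytotoxicity; dichlone titrated as positive control.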

SMILES | outcome | AC50
Cc1cc(NC(=O)C(=O)O)cc(C)c1Oc1ccc(O)c2c1CCC2 | inactive | –
Nc1ccc(S(=O)(=O)c2ccc(N)cc2)cc1 | inactive | –
Cc1cccc(C)c1O | inactive | –
Nc1nc(N)c2nc(CNc3ccc(C(=O)N[C@@H](CCC(=O)O)C(=O)O)cc3)cnc2n1 | – | 0.189 µM (active)
Cc1c(C(=O)O)c(O)cc2c1C(=O)c1c(O)c([C@@H]3O[C@H](CO)[C@@H](O)[C@H](O)[C@H]3O)c(O)c(O)c1C2=O | – | 12.6 µM (active)
Cc1ccc(C)c(O)c1C | inactive | –
CC(=O)OC/C=C(\C)CCC=C(C)C | – | 24.6 µM (active)
Cc1cc(=O)[nH]c(=S)[nH]1 | inactive | –
Cc1oc(-c2ccccc2)nc1CCOc1cccc2c1ccn2CCC(=O)O | inactive | –
COc1cc(S(=O)(=O)O)c(C)cc1N=Nc1c(O)ccc2cc(S(=O)(=O)O)ccc12 | – | 13.4 µM (active)
O=c1c(O)c(-c2ccc(O)c(O)c2)oc2cc(O)cc(O)c12 | – | 27.1 µM (active)
Oc1ccc2ccccc2c1N=Nc1ccccc1 | – | 17 µM (active)
CN[C@H]1CC[C@@H](c2ccc(Cl)c(Cl)c2)c2ccc(S(N)(=O)=O)cc21 | – | 9.23 µM (active)
CN1CCCC1=O | inactive | –
C[C@]12C=CC(=O)C=C1CC[C@@H]1[C@@H]2C(=O)C[C@@]2(C)[C@H]1CC[C@]2(O)C(=O)CO | inactive | –
Cc1ccc(N(C)C)cc1 | inactive | –
Nc1ccccc1N | inactive | –

System: not listed separately
Test: Tanguay_ZF_120hpf_TR_legacy: (Legacy) Oregon State University Tanguay Lab 120 Hour Post-fertilization zebrafish Assay for Touch Response (AID 2283667)
Conditions: not given
In short: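 Binary touch-response endpoint in larvae at 120 hpf after static waterborne exposure from embryo stage (28°C, 0.64% DMSO vehicle, 5 uM trimethyltin chloride as positive control); embryos dead at 24 or 120 hpf excluded; fitted as gain versus DMSO.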

SMILES | outcome | AC50
Cc1cc(NC(=O)C(=O)O)cc(C)c1Oc1ccc(O)c2c1CCC2 | inactive | –
Nc1ccc(S(=O)(=O)c2ccc(N)cc2)cc1 | inactive | –
Cc1cccc(C)c1O | inactive | –
Nc1nc(N)c2nc(CNc3ccc(C(=O)N[C@@H](CCC(=O)O)C(=O)O)cc3)cnc2n1 | inactive | –
Cc1c(C(=O)O)c(O)cc2c1C(=O)c1c(O)c([C@@H]3O[C@H](CO)[C@@H](O)[C@H](O)[C@H]3O)c(O)c(O)c1C2=O | inactive | –
CCCCCCCCCCC | inactive | –
Cc1ccc(C)c(O)c1C | inactive | –
CC(=O)OC/C=C(\C)CCC=C(C)C | inactive | –
Cc1ccc(Cl)cc1 | inactive | –
Cc1cc(=O)[nH]c(=S)[nH]1 | inactive | –
Cc1oc(-c2ccccc2)nc1CCOc1cccc2c1ccn2CCC(=O)O | inactive | –
COc1cc(S(=O)(=O)O)c(C)cc1N=Nc1c(O)ccc2cc(S(=O)(=O)O)ccc12 | inactive | –
O=c1c(O)c(-c2ccc(O)c(O)c2)oc2cc(O)cc(O)c12 | inactive | –
Oc1ccc2ccccc2c1N=Nc1ccccc1 | – | 25.4 µM (active)
CN[C@H]1CC[C@@H](c2ccc(Cl)c(Cl)c2)c2ccc(S(N)(=O)=O)cc21 | inactive | –
CN1CCCC1=O | inactive | –
Cc1ccc(C)c(C)c1 | inactive | –
C[C@]12C=CC(=O)C=C1CC[C@@H]1[C@@H]2C(=O)C[C@@]2(C)[C@H]1CC[C@]2(O)C(=O)CO | inactive | –
CCCCN(CCCC)CCCC | inactive | –
Nc1ccccc1N | – | 77 µM (active)

Read-out: Cytochrome P450 (CYP24A1_1), CYP24A1 (gene 1591)
Test: LTEA_HepaRG_CYP24A1_1: Life Technologies and Expression Analysis (LTEA) Assay for Cytochrome P450 (CYP24A1_1) using HepaRG (AID 2283671; active means hit-call score of the fitted dose curve at least 0.9, where 1 is the maximum; inactive means score below 0.9)
Conditions: mRNA level, 48 h; actives raise or lower the signal
In short: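 Differentiated human HepaRG cells were exposed in duplicate for 48 h in serum-free induction medium to eight concentrations (top 100 uM, half-log steps, 0.5% DMSO). CYP24A1 mRNA was quantified by TaqMan qRT-PCR, normalized to ACTB, GAPDH and POLR2A, and fitted bidirectionally versus DMSO.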

SMILES | outcome
CCCCCCCCCCC | inactive
COc1cc(C=O)ccc1O | inactive
CC(=O)OC/C=C(\C)CCC=C(C)C | inactive
Cc1ccc(Cl)cc1 | inactive
C1CCC(SSC2CCCCC2)CC1 | inactive
Oc1ccc2ccccc2c1N=Nc1ccccc1 | inactive
CN1CCCC1=O | inactive
Cc1ccc(C)c(C)c1 | inactive
CCCCN(CCCC)CCCC | inactive
